Screening data from PubChem.
A selection: hits, their analogues and other compounds. The true share with any hit is near 0.87%.
BLM inh: Bloom syndrome helicase (human) inhibition. P54132. recombinant BLM DNA unwinding, fluorescence dequenching. Potency, µM (titrated, usually from 56.1 µM), most hits filed as inhibitors. actives 0.2% (n = 350,000); note: nearly all actives have a fitted effect of over 35% in size
RECQ1 inh: inhibitors of human RECQ1 DNA helicase | actives 0.54% (n = 240,000) | RECQ1 DNA unwinding, red fluorescence kinetic read | AID 2549 | P46063 | Potency, µM (series often up to 57.3 µM), actives largely listed as inhibitors; note: nearly all actives have a fitted effect of over 30% in size
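50 nM RECQ1T1 preincubated 15 min with compound in Tris pH 8.0 buffer with MgCl2, DTT, Tween-20 and 2.5 ug/ml poly(dI-dC); started with 200 nM TAMRA/BHQ-2 forked duplex and 2 mM ATP. Unwinding read as fluorescence (525/598 nm), two reads 2 h apart.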
KAT2A inh: inhibitors of human GCN5L2 histone acetyltransferase. GCN5L2 HAT assay, ThioGlo1 CoA-SH fluorescence. AID 504327. Potency, µM (highest dose often 58.9 µM), most hits filed as inhibitors. actives 0.21% (n = 390,000)
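Enzyme at 20nM final was mixed with library compounds for 15 min at room temperature. Peptide H3(1-25) at 75uM, acetyl-CoA at 70uM and ThioGlo1 at 50uM were then added. Plates were read immediately and after 20 min (Ex340nm/Em540nm).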
APEX1 inh: inhibitors of human APE1 endonuclease; P27695; recombinant APE1, TAMRA/BHQ-2 abasic DNA cleavage fluorescence; Potency, µM (doses to about 65.8 µM), most hits filed as inhibitors; actives 0.35% (n = 350,000); AID 2517; note: nearly all actives have a fitted effect of over 55% in size
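Kinetic fluorescence read (525 ex/598 em nm, three reads 60 s apart) of AP-site incision; signal = third minus first read. Enzyme 0.75 nM, dual-labelled THF duplex 50 nM, compound preincubation 15 min RT.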
TDP1 block: TDP1 (human) enzyme inhibition. Q9NUW8. recombinant TDP1, AlphaScreen DNA substrate cleavage. Potency, µM (doses to about 130 µM), usual class: inhibitors. actives 0.28% (n = 350,000). AID 485290; note: nearly all actives have a fitted effect of over 40% in size
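Recombinant human Tdp1 (E. coli-expressed, 1 nM final) preincubated with compounds 15 min at room temperature, then 5'-biotin/3'-phosphotyrosine-FITC DNA substrate (15 nM final) added for 5 min. AlphaScreen beads (10 ug/ml final) added 10 min; cleavage lowers signal.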
Numbers stand for hits; . = inactive; ? = inconclusive; / = no result given; ! = not active in a repeat; [ ] = dose if it differs, or a comment. Calls come from the whole dose curve; as a rule, active = well fitted curve in the direction sought with a large enough effect; inconclusive = small, poorly fitted or top-dose-only effect, or another doubt; inactive = no such curve, though single readings can be large; an effect the other way counts as inactive or inconclusive.

SMILES | BLM inh | RECQ1 inh | KAT2A inh | APEX1 inh | TDP1 block
COCCCn1c(=O)/c(=C\c2ccc(OC(F)F)c(OC)c2)s/c1=C(/C#N)C(=O)NCCOC | . | . | . | . | .
COc1ccccc1N(CC(=O)NCc1ccco1)S(=O)(=O)c1ccc(C)cc1 | . | / | . | 21µM | /
COc1ccc(OC)c2sc(N(CCCN(C)C)C(=O)c3ccc(S(=O)(=O)N4CCc5ccccc5C4)cc3)nc12 | / | / | . | 30µM | .
COc1ccccc1NC(=O)c1c([N+](=O)[O-])cnn1C | . | / | . | . | 1.41µM
COc1ccc(-n2c(C)cc(/C=C3\C(=O)NN(c4ccccc4)C3=O)c2C)cc1 | . | . | . | . | .
Cc1ccc(OCC(=O)NNC(=O)CCc2ccccc2)cc1 | . | . | . | . | .
Cc1ccc(NS(=O)(=O)c2ccc3c(c2)NC(=O)CO3)c(C)c1 | . | / | . | . | .
CCC(=O)Nc1ccc(C(=O)COC(=O)c2nc3nccc(C)n3n2)cc1 | / | / | ? | ? | 16µM
CC(/C=C/C=C(C)/C=C/C(=O)O)=C\C=C\C=C(C)\C=C\C=C(C)\C=C\C(=O)O | / | 11µM | / | 2.5µM | 2.8µM
O=[N+]([O-])c1ccc(Cl)c(S(=O)(=O)/N=C(/Sc2ccc(Br)cc2)c2ccccc2)c1 | / | / | / | / | .
Fc1ccc(CSc2ccc(-c3ccco3)nn2)cc1 | . | . | . | . | .
Cc1cc(=O)oc2c3c(cc(OCC(=O)N4CCC(C(=O)O)CC4)c12)OC(C)(C)CC3 | . | / | 17.8µM | . | /
CCCc1cc(=O)n(-c2nc3ccccc3s2)[nH]1 | . | . | . | . | /
Cc1cc(N2CCN(c3ccccc3F)CC2)nc2cc(O)ccc12 | . | . | 13µM | . | .
Fc1ccc2cc(-c3ccsc3)ncc2c1 | / | / | . | . | .
Cc1cc(/C=C2/C(=N)N3C(=NC2=O)SN=C3S(C)(=O)=O)c(C)n1-c1ccccc1F | . | . | 22µM | . | .
O=C(CNC(=O)c1ccc(Br)o1)NCc1ccc(Cl)cc1Cl | . | / | . | 13µM | .
O=C(NNC(=O)c1cccs1)c1ccc(Cl)nc1 | / | / | . | . | 89.1µM
O=C(Nc1ccnn1C1CCN(Cc2ccc3nonc3c2)CC1)c1cccc(F)c1 | . | / | . | . | .
Cc1nn(S(=O)(=O)c2ccc(F)cc2)c(C)c1S(=O)(=O)N1CCCCCC1 | . | / | . | / | .
COc1ccc(/C=N/Nc2ncnc3c2[nH]c2ccc(C)cc23)c(OC)c1OC | . | . | . | . | /
Cc1ccc(S(=O)(=O)N(CC(=O)O)Cc2ccco2)cc1 | . | . | . | 14µM | 22µM
O=C(/C=C/c1c(Cl)nc2ccccn12)N1CCN(c2ccc(F)cc2)CC1 | . | . | . | . | 79µM
Nc1nc(=S)c2ncn(C3OC(CO)C(O)C3O)c2[nH]1 (configuration not stated) | ? | ? | ? | 25µM | ?
C[n+]1cccc2cccc([O-])c21 | 25µM | ? | ? | . | 40µM
SMILES | BLM inh | RECQ1 inh | KAT2A inh | APEX1 inh | TDP1 block
CN(Cc1ccco1)c1ccnc(-c2cccnc2)n1 | . | . | . | ? | /
CCCNC(=O)Cn1sc2nc(C)cc(C)c2c1=O | . | . | 28.2µM | . | .
CC(C)C[C@@H](NC(=O)[C@H](Cc1ccccc1)NC(=O)c1cnccn1)B(O)O | . | / | . | / | /
CCOc1ccc(N=Cc2c(C)[nH]n(-c3nc4ccccc4[nH]3)c2=O)cc1 | . | . | . | . | 50µM
Cc1ccc(OCC(=O)N(C)CC(=O)NCc2ccco2)c(Br)c1 | / | / | . | ? | 32µM
C=CC(C)(C)c1[nH]c2ccccc2c1C1=C(O)C(=O)C(c2c[nH]c3c(CC=C(C)C)cccc23)=C(O)C1=O | 6.3µM | 10µM | 16µM | 20µM | ?
CC1=C(/C=C/C(C)=C/C=C/C(C)=C/C(=O)O)C(C)(C)CCC1 | . | ? | 31.6µM! | . | .
CCCCn1nc2cc(C(=O)NCc3ccco3)ccc2c1OCC | . | . | . | . | .
CCOC(=O)CN1C(=O)S/C(=C\c2ccc(-c3ccc(C(=O)O)c(Cl)c3)o2)C1=O | . | / | ? | 15µM | 8.91µM
CCOC(=O)c1ccc(S(=O)(=O)N2CCN(c3nc(-c4cccs4)nc4ccccc34)CC2)cc1 | / | / | / | / | .
C=CCN(c1nc(C)c(Br)c(OC)n1)S(=O)(=O)c1ccc(C)cc1 | . | / | . | . | 50µM
O=c1cc(-c2cccc(O)c2O)oc2ccccc12 | . | 6.31µM | / | . | .
CO[C@@H]1COC(=O)[C@@H](C)NC(=O)C/C=C\[C@@H](C)[C@H](NS(=O)(=O)c2ccc(C)cc2)COC(=O)[C@H](C)NC(=O)C/C=C\[C@H]1C | .[12.4 µM] | .[11.5 µM] | / | .[12.4 µM] | .[21 µM]
O=C1CSc2ccc(S(=O)(=O)NCc3ccccc3Cl)cc2N1 | . | / | . | . | .
CCOC(=O)Nc1ccc(OCc2nnc3c4ccccc4c(C)nn23)cc1 | . | . | . | . | .
N#Cc1no[n+]([O-])c1-c1ccccc1 | / | / | / | . | /
